For part of these data: Results with a measured potency or affinity are listed apart.

Holding throughout (design): scale not given: direction of the effect not stated beside the values
Assay [1] has as its target Protein translocase subunit SecA (Escherichia coli (strain K12)) (UniProt P10408). As to the kind of experiment: Assay to Identify E. coli SecA ATPase Inhibitors. Type of assay: functional. The settings on record: 30 µM.
In assay [2] the target is T1, Ubiquitin-activating enzyme e1, putative (Leishmania donovani (strain BPK282A1)) (UniProt E9BSI1).
T1 sequence (whole entry): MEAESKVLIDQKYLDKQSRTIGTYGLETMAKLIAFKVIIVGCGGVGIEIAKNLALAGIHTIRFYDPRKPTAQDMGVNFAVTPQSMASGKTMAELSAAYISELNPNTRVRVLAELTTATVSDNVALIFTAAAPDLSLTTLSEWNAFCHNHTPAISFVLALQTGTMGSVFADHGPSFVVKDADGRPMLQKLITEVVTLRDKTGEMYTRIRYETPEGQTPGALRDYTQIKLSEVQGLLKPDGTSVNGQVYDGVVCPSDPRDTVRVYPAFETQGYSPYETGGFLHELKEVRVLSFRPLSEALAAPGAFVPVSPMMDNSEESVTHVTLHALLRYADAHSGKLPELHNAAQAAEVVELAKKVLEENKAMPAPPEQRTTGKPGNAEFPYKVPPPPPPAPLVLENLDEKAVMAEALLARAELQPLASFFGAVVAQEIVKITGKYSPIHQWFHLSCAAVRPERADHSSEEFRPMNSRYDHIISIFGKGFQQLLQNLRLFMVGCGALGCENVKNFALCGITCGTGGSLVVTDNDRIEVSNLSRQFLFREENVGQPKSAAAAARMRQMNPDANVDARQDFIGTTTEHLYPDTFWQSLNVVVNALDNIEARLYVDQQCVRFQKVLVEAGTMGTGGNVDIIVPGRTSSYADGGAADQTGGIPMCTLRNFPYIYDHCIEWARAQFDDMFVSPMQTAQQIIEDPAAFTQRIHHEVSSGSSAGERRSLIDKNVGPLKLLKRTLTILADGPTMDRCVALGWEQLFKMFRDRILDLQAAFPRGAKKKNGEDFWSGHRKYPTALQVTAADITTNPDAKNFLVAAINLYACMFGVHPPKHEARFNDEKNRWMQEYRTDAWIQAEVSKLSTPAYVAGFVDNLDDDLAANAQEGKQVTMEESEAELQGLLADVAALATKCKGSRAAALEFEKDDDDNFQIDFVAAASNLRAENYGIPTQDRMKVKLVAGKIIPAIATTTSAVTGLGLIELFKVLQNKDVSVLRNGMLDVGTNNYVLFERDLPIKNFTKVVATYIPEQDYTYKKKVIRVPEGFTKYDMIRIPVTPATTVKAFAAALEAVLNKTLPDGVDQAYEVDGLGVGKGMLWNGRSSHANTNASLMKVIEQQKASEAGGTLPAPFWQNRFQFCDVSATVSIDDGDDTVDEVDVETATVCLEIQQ
As to the kind of experiment: Leishmania donovani Ubiquitin Activating Enzyme (LdE1). Type of assay: functional. Conditions: 30 µM.

In assay [3] the target is Sialic acid-binding Ig-like lectin 9 (Homo sapiens) (UniProt Q9Y336). As to the kind of experiment: Hs-Siglec9 ALPHAscreen SOP 20170721. The settings on record: 10 µM. (In general: Bead proximity is the source of the signal in Alpha formats.)
Sequence of Sialic acid-binding Ig-like lectin 9 (Homo sapiens) (Q9Y336 whole entry): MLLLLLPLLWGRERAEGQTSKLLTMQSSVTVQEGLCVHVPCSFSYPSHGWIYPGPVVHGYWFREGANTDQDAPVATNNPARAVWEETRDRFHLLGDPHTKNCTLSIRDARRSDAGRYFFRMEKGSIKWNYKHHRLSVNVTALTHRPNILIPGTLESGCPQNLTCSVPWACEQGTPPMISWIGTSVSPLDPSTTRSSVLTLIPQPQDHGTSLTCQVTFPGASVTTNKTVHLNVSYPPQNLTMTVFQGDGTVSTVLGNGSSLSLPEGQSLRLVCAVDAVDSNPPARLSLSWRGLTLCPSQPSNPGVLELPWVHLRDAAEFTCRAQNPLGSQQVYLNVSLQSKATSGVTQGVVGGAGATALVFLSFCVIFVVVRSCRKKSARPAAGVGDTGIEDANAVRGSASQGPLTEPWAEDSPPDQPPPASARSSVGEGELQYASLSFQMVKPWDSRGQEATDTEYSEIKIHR
A further assay concerns Trypanosoma cruzi. As to the kind of experiment: Trypanosoma cruzi phosphomannomutase and mannose-1-phosphate guanylyltransferase assay. Type of assay: functional. Conditions: 10 µM.
Assay [4] deals with T2, Arginase-2, mitochondrial (Homo sapiens) (UniProt P78540).
T2 sequence (whole entry): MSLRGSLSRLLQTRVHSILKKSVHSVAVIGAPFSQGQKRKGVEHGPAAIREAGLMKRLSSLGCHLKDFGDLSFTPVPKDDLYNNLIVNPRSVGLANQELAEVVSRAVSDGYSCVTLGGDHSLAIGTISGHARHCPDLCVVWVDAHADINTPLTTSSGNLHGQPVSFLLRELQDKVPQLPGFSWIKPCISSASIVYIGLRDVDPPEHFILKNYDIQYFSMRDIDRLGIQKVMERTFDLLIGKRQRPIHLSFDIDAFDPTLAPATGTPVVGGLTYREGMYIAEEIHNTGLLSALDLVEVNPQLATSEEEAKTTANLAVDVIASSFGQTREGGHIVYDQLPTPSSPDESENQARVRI
As to the kind of experiment: in vitro enzyme assay to detect the production of urea directly proportional to the activity of Arginase II. Also: in the data most compounds retested in dose-response had high values. Format: functional. The settings on record: 33.3 µM.

Assay [5] has as its target T3, Proteasome subunit beta (Trypanosoma cruzi) (UniProt O96673).
T3 sequence (whole entry): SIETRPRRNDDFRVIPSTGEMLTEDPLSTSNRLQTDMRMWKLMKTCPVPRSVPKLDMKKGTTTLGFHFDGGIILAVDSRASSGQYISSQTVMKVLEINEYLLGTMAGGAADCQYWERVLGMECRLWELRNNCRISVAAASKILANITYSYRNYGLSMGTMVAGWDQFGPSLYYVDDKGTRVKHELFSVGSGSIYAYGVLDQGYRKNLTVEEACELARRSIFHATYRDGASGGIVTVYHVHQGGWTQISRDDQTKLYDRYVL
As to the kind of experiment: Trypanosoma cruzi proteasome chymotrypsin-like activity (TcProtChymo) assay. Also: in the data most compounds retested in dose-response had high values. Format: functional. Conditions: 9.37 µM.

The species named for the next assay is Homo sapiens. As to the kind of experiment: To identify inhibition of the IFN signalling (Jak-Stat) pathway via expression of an eGFP reporter gene under the control of an IFN-stimulated response element (ISRE) containing MxA promoter. Conditions: 30 µM. Type of assay: functional.
For assay [6], the target named is T4, Tyrosyl-tRNA synthetase, putative (Trypanosoma cruzi (strain CL Brener)) (UniProt Q4DSP6).
T4 sequence (whole entry): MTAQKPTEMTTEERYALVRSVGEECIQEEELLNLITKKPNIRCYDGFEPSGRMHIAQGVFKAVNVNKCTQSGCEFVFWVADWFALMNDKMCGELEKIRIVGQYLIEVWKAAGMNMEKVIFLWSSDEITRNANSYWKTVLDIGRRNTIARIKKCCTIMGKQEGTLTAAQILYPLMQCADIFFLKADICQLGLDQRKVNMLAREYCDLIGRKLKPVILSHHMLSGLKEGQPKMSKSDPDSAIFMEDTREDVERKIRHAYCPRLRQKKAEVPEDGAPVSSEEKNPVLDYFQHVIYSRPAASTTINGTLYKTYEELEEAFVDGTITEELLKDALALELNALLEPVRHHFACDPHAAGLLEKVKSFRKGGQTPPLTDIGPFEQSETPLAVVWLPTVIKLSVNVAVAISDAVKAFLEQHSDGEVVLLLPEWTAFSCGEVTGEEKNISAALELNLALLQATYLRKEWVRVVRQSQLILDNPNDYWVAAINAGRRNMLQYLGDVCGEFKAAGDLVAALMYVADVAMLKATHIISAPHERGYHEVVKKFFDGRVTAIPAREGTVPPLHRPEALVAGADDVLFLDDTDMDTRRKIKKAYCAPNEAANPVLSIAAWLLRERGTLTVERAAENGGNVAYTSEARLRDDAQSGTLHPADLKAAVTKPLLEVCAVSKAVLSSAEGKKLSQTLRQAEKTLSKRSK
As to the kind of experiment: Trypanosoma cruzi tyrosyl tRNA synthetase (TcYRS) _High Tyrosine SOP. Also: in the data most compounds retested in dose-response had high values. Type of assay: functional. Conditions: 30 µM.

In assay [7] the target is T4, Tyrosyl-tRNA synthetase, putative (Trypanosoma cruzi (strain CL Brener)). As to the kind of experiment: Trypanosoma cruzi tyrosyl tRNA synthetase (TcYRS) SOP. Type of assay: functional. The settings on record: 30 µM.
Assay [8] addresses Chromo domain-containing protein 1 (Saccharomyces cerevisiae (strain ATCC 204508 / S288c) (Baker's yeast)) (UniProt P32657). As to the kind of experiment: ScCHD-1 Enzyme Inhibition Assay. Also: in the data most compounds retested in dose-response had high values. Type of assay: functional. The settings on record: 30 µM.

Sequence of Protein translocase subunit SecA (Escherichia coli (strain K12)) (P10408 whole entry): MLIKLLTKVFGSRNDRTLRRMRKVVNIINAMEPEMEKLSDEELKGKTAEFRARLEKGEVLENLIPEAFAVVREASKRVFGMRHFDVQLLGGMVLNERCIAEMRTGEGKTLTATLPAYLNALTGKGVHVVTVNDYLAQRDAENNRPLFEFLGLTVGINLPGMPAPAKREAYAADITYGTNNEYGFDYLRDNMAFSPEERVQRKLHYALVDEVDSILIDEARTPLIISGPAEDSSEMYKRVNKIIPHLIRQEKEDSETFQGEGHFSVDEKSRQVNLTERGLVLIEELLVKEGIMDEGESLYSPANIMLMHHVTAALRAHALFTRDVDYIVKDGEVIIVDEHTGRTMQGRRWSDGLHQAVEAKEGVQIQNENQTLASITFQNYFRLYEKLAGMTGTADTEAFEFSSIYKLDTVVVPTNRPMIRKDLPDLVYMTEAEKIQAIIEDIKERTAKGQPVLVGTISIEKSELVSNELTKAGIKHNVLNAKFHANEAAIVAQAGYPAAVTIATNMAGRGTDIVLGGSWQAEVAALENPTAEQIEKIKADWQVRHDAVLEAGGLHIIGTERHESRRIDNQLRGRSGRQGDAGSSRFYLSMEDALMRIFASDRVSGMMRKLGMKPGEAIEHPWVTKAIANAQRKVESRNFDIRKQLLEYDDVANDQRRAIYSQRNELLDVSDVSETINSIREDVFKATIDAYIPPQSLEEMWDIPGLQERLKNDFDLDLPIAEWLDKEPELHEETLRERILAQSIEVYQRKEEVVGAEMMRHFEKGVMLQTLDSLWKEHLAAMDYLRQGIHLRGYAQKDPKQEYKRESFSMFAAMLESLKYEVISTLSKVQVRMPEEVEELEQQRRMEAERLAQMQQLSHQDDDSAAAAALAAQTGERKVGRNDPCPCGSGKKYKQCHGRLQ
Sequence of Chromo domain-containing protein 1 (Saccharomyces cerevisiae (strain ATCC 204508 / S288c) (Baker's yeast)) (P32657 whole entry, the tested form may be a part): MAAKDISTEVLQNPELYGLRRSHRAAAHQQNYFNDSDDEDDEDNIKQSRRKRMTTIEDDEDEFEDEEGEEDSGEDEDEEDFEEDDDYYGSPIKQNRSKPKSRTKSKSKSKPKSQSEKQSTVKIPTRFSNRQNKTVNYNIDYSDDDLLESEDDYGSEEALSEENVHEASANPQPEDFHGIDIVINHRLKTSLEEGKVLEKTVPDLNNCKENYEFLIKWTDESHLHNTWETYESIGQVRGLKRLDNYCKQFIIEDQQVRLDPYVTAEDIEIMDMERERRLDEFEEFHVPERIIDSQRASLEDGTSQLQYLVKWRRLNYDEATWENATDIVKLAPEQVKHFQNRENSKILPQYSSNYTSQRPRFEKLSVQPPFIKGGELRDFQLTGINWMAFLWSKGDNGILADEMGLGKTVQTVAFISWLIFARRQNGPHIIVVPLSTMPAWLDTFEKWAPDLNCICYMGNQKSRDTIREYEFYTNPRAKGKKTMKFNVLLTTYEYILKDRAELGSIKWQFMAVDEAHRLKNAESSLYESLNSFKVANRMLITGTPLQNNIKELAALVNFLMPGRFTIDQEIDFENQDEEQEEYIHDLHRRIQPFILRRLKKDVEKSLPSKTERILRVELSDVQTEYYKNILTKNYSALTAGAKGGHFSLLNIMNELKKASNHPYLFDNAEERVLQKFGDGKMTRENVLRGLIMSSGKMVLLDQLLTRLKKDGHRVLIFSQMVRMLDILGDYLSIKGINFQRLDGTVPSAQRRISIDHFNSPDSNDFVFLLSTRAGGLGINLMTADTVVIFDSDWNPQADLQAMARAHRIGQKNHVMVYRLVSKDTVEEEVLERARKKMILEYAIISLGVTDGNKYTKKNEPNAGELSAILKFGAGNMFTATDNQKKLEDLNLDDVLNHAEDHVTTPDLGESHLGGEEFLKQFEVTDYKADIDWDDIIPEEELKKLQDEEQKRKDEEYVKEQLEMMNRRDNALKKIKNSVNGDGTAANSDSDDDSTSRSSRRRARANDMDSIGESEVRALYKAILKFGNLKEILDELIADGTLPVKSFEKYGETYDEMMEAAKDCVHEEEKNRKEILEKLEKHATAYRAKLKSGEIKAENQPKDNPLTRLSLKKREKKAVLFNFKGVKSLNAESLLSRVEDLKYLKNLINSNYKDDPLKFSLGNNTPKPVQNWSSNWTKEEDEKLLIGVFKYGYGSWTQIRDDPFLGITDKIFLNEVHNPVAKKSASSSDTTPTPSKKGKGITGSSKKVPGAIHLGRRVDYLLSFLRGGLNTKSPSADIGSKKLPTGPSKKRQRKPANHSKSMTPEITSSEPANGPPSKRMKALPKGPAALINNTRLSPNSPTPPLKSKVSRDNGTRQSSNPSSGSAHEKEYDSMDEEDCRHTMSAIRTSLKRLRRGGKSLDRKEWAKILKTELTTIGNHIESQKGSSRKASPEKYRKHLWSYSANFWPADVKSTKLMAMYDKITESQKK

With `CC(=O)N1N=C(c2ccccc2)OC1C(=O)NCCC1=CCCCC1` (stereo not given), the Percent Effect was 1.88% in assay [1]; 12% in [2]; -5.04% in assay [3]; -0.986% with Trypanosoma cruzi; 2.21% in assay [4]; 7.55% in [5]. Further, the Percent Effect was 26.2% in the assay listed under Homo sapiens, -1.06% in [6], 5% in assay [7] and -32.1% in assay [8].
For `Cc1cn2c(n1)CCC(NC(=O)c1cc(Br)cn1C)C2` (stereo not given), the Percent Effect in assay [1] was -8.37%; in assay [2], 0%; in [3], 0.858%; with Trypanosoma cruzi, -3.41%; in assay [4] it was -1.33%; in [5], 8.23%. The Percent Effect is 12.4% in the assay listed under Homo sapiens, -1.58% in assay [6], 0% in assay [7] and -4.6% in assay [8].
Regarding `CC(C)(C)c1cn2nc(N3CCC[C@@H]3CO)sc2n1`, the Percent Effect in [1] was -2.65%; in assay [2], 10.3%; in assay [3] it was -1.69%; in the assay on Trypanosoma cruzi, -0.282%; in [4], 2.87%; in assay [5] it was 6.57%. Besides, the Percent Effect was 2.26% in the assay filed under Homo sapiens, 2.39% in assay [6], 13.2% in assay [7] and -0.0525% in [8].
As for `CCN1CCn2nc(CCC(=O)N3CCCC3)cc2C1`, the Percent Effect in [1] is -6.01%; in assay [2] it was 2.7%; in assay [3], 0.796%; in the assay with Trypanosoma cruzi it was -3.98%; in [4] it was 0.35%; in assay [5], 19%. Further, the Percent Effect in the assay filed under Homo sapiens was 8.04%; in [6], 5.85%; in [7] it was 14.6%; in assay [8], -5.3%.
`CC1CCCN(C(=O)c2cccc(CS(C)(=O)=O)c2)C1` (stereo not given): the Percent Effect in assay [1] is 0.484%; in assay [2], 15.4%; in [3] it was -22.1%; in the assay on Trypanosoma cruzi it was 2.72%; in assay [4], -0.41%; in [5], 22.4%. Also, the Percent Effect in the assay filed under Homo sapiens turned out to be 6.02%; in [6], 4.31%; in assay [7], 22.9%; in [8], 20.9%.
Turning to `O=C(NCc1ccccc1)[C@H]1C[C@@H]2CN(S(=O)(=O)C3CC3)C[C@H]1O2`, the Percent Effect in [1] was -3.6%; in [2], 1.3%; in [3], -4.1%; with Trypanosoma cruzi it was -3.99%; in [4] it was -1.22%; in assay [5] it was 14.4%. Besides, the Percent Effect in the assay filed under Homo sapiens was 14.4%; in assay [6], 3.68%; in [7] it was 7.69%; in [8], 1.77%.
As to `CCNC(=O)CCN1CCC(c2cc(N3CCOCC3)nc(C)n2)CC1`, the Percent Effect in assay [1] is -3.37%; in assay [2], 5.41%; in assay [3], 12.8%; in the assay on Trypanosoma cruzi it was 5.92%; in assay [4] it was 16.4%; in assay [5] it was 6.51%. In addition, the Percent Effect amounted to 17.2% in the assay listed under Homo sapiens, 2.66% in assay [6], 9.76% in assay [7] and 98.8% in assay [8].
On to `Cc1cnn(C(C)C2CC2)c1NC(=O)c1cnccn1` (stereo not given), for which the Percent Effect in [1] was -5.04%; in assay [2] it was 0%; in assay [3], 0.592%; in the assay with Trypanosoma cruzi, 1.07%; in [4] it was 0.35%; in assay [5], -1.03%. Further, the Percent Effect in the assay filed under Homo sapiens stood at 16.7%; in assay [6], 1.6%; in assay [7], 4.88%; in assay [8], 2.37%.
Consider `Cc1ccc2oc(C(=O)N3CCC(C(=O)N4CCCC4)CC3)cc2n1`, for which the Percent Effect in assay [1] was -3.66%; in assay [2] it was 7.69%; in [3] it was 1.13%; with Trypanosoma cruzi, 2.35%; in assay [4], 6.56%; in [5] it was -0.768%. The Percent Effect in the assay listed under Homo sapiens was 7.89%; in assay [6], 9.09%; in [7] it was 18.1%; in assay [8] it was -0.651%.
As to `CC(c1nc(C2CC2)no1)N1CCN(Cc2cccc(C#N)c2)CC1` (stereo not given), the Percent Effect in [1] was -5.05%; in assay [2], 15.4%; in assay [3] it was -15.7%; in the assay with Trypanosoma cruzi, 5.35%; in assay [4], -4.1%; in assay [5], 10.5%. In addition, the Percent Effect in the assay listed under Homo sapiens is 3.36%; in assay [6], 3.35%; in [7], 20.5%; in assay [8], -0.399%.
On to `COc1ccc(CN(C)CC(=O)NC2(C)CCS(=O)(=O)C2)cc1F` (stereo not given), for which the Percent Effect was 0.854% in assay [1]; 0% in assay [2]; 4.26% in assay [3]; -5.42% in the assay on Trypanosoma cruzi; 4.88% in [4]; 2.8% in assay [5]. Moreover, the Percent Effect in the assay listed under Homo sapiens is 17.4%; in [6], -0.526%; in assay [7], 0%; in assay [8], -1.6%.
In the case of `Cc1ccc(NC2CCN(C(=O)c3cnc(C)s3)CC2)nn1`, the Percent Effect in assay [1] was -3.62%; in assay [2], 10.7%; in assay [3], -0.486%; in the assay with Trypanosoma cruzi, -3.01%; in assay [4], 0.887%; in assay [5], -0.594%. The Percent Effect was 15.9% in the assay filed under Homo sapiens, 5.79% in [6], 12.8% in assay [7] and -6.74% in [8].

For the origin of these results see ChEMBL document CHEMBL3988442, “University of Dundee, Small-Polar-MMV Screening Library” (2021).
